For 17 molecules, outcome and AC50 results are on record in PubChem BioAssay (EPA / NIEHS).

Results filed as inconclusive are left out. The source made the active and inactive calls. How the source made its calls: active means hit-call score of the fitted dose curve at least 0.9, where 1 is the maximum; inconclusive means response in the unintended direction; inactive means score below 0.9.

Read-out in this test: alkyl and aryl transferase (GSTA2), GSTA2 (gene 2939)
The test is described as follows: CLD_GSTA2_48hr: CellzDirect (CLD) Gene Expression Assay for alkyl and aryl transferase (GSTA2) at 48 hours (AID 2283708).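 Further: active means mRNA induction above DMSO vehicle baseline.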 An outline of the steps:
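Primary human hepatocytes dosed daily for two days (0.2% DMSO vehicle), harvested at 48 h. GSTA2 mRNA induction measured by quantitative nuclease protection assay with chemiluminescent imaging, fitted for gain of signal relative to DMSO.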
For the molecule `C=C(C)CN(CC)c1c([N+](=O)[O-])cc(C(F)(F)F)cc1[N+](=O)[O-]`, the call was inactive.
On the same count and under the same terms, the entry for `CCN(CC)C(=O)C(C)Oc1cccc2ccccc12` (configuration not stated) is “inactive”; for `Cc1c(COC(=O)[C@@H]2[C@H](/C=C(\Cl)C(F)(F)F)C2(C)C)cccc1-c1ccccc1` it is “inactive”.
`CCCCC(O)(Cn1cncn1)c1ccc(Cl)cc1Cl` (configuration not stated): the molecule was classed as inactive.
On the same count and under the same terms, the entry for `Clc1cccc(C(Cl)(Cl)Cl)n1` is “inactive”.
Still for that read-out and setting: the same measure for `CCCC(=NOCC)C1=C(O)CC(CC(C)SCC)CC1=O` (configuration not stated): “inactive”; for `CNC(=O)N(C)c1nnc(C(C)(C)C)s1`: “inactive”; for `CC(C)N1C(=O)c2ccccc2NS1(=O)=O`: “inactive”.
By AC50 is commonly meant the midpoint of the concentration-response curve, whichever way the signal moves. On to `CSC(=O)c1c(C(F)F)nc(C(F)(F)F)c(C(=O)SC)c1CC(C)C`, for which the AC50 was 11.8 µM (active).
The same measure, in the same setting: the figure for `COCC(C)N(C(=O)CCl)c1c(C)csc1C` (configuration not stated) is 32.1 µM (active).
Turning to `COP(=S)(OC)SCn1nnc2ccccc2c1=O`, the call was inactive.
On the same count and under the same terms, the same measure for `COc1ccc(-c2ccccc2)cc1NNC(=O)OC(C)C`: “inactive”; for `COP(=O)(OC)O/C(C)=C/C(=O)N(C)C`: “inactive”.
On the same count and under the same terms, the same measure for `OC(c1ccc(Cl)cc1)(c1ccc(Cl)cc1)C(Cl)(Cl)Cl`: “inactive”; for `CS(=O)(=O)c1ccc(C(=O)C2C(=O)CCCC2=O)c([N+](=O)[O-])c1`: “inactive”.
On the same count and under the same terms, the same measure for `Clc1nc(Cl)nc(Nc2ccccc2Cl)n1`: “inactive”; for `O=C1C2CC=CCC2C(=O)N1SC(Cl)(Cl)Cl` (configuration not stated): “inactive”.
